SMILES strings stand for the structures. About 83,000 compounds went through this panel and 20% of them were active in at least one assay; those are over-represented in the sample as a whole.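 Note: values are percent growth. 100 is the growth of untreated cells, values between 100 and 0 indicate rising inhibition; between -100 and 0 indicates cell death.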 A number with no mark means an inactive call. The source made the active and inactive calls. The calls were made as follows: active = growth percent below 10; inactive = the rest.

Test systems include HCT-15 colon; HT29 colon; SNB-75 CNS; SNB-19 CNS; U251 CNS; PC-3 prostate; SK-MEL-5 melanoma; UACC-62 melanoma; LOX IMVI melanoma; SK-MEL-28 melanoma; SK-MEL-2 melanoma; EKVX NSCLC; SN12C renal; UO-31 renal; TK-10 renal; ACHN renal; CAKI-1 renal; A498 renal; CCRF-CEM leukemia.
Common to all, as to test: NCI-60 one-dose screen, 48 h (100 = growth as untreated, 0 = no growth, -100 = all killed)
Conditions in all cases: 10 µM

With `CCCCCc1ccc(S(=O)(=O)Nc2cc(-c3csc(N(C)C(C)=O)n3)ccc2N2CCN(C)CC2)cc1`, the growth with HCT-15 colon was 1.4% (active); in the assay with HT29 colon it was 15.2%; in the assay with SNB-75 CNS, 40%; in the assay with SNB-19 CNS it was 41%; in the assay on U251 CNS it was 19.6%; with PC-3 prostate, 37%. In addition, the growth was -6.97% (active) with SK-MEL-5 melanoma; -62.2% (active) with UACC-62 melanoma; -71.1% (active) in the assay on LOX IMVI melanoma; 11.8% in the assay with SK-MEL-28 melanoma; 24.2% with SK-MEL-2 melanoma; 65.4% in the assay with EKVX NSCLC. The growth was 14.1% in the assay on SN12C renal; 33.1% in the assay with UO-31 renal; 47.3% in the assay with TK-10 renal; 13.7% in the assay with ACHN renal; 38.9% in the assay on CAKI-1 renal; 104% with A498 renal. Besides, the growth in the assay with CCRF-CEM leukemia is -27.5% (active).

In the case of `N[C@@H](CSSC[C@H](N)C(=O)Nc1ccc(OCC2CCCC2)cc1)C(=O)Nc1ccc(OCC2CCCC2)cc1`, the growth in the assay with HCT-15 colon is -76.9% (active); in the assay with HT29 colon, -93.3% (active); in the assay on SNB-75 CNS, -96.3% (active); with SNB-19 CNS, -95.6% (active); in the assay on U251 CNS, -86.6% (active); with PC-3 prostate, -87.3% (active). The growth was -100% (active) in the assay on SK-MEL-5 melanoma; -99.7% (active) with UACC-62 melanoma; -96.1% (active) in the assay with LOX IMVI melanoma; -99% (active) in the assay on SK-MEL-28 melanoma; -93% (active) with SK-MEL-2 melanoma; -90.2% (active) in the assay with EKVX NSCLC. The growth in the assay on SN12C renal was -98.5% (active); in the assay on UO-31 renal it was -100% (active); in the assay on TK-10 renal, -95.5% (active); in the assay with ACHN renal it was -100% (active); with CAKI-1 renal, -99.1% (active); in the assay with A498 renal it was -85.4% (active). Besides, in the assay with CCRF-CEM leukemia, the growth was -60.5% (active).

Regarding `O=C(Nc1ccc(OCC(=O)c2ccccc2)cc1)Nc1ccc(Cl)c(C(F)(F)F)c1`, the growth was 17.8% in the assay on HCT-15 colon; 29.3% with HT29 colon; 3.5% (active) with SNB-75 CNS; 15.7% with SNB-19 CNS; 25.8% in the assay with U251 CNS; 6.92% (active) with PC-3 prostate. The growth with SK-MEL-5 melanoma was -61.2% (active); in the assay with UACC-62 melanoma, -21.3% (active); in the assay with LOX IMVI melanoma, -24.4% (active); with SK-MEL-28 melanoma, 4.82% (active); in the assay with SK-MEL-2 melanoma it was -53.7% (active); in the assay with EKVX NSCLC, 17.2%. In addition, the growth was 24.9% in the assay with SN12C renal; 17.6% in the assay on UO-31 renal; 49.2% in the assay with TK-10 renal; 18.1% in the assay with ACHN renal; 20.2% in the assay with CAKI-1 renal; 17.1% with A498 renal. In addition, the growth in the assay on CCRF-CEM leukemia is 9.86% (active).

Turning to `Cc1ccc(NC(=O)c2ccc(-n3c(=O)[nH]c4ccccc4c3=O)cc2)cc1`, the growth with HCT-15 colon is 88.7%; in the assay with HT29 colon, 104%; in the assay on SNB-75 CNS, 50.5%; with SNB-19 CNS, 68.4%; in the assay on U251 CNS, 91.9%; with PC-3 prostate it was 96.1%. For the same compound, the growth is 90.9% in the assay on SK-MEL-5 melanoma; 82.4% with UACC-62 melanoma; 85.1% with LOX IMVI melanoma; 102% in the assay on SK-MEL-28 melanoma; 97.8% in the assay on SK-MEL-2 melanoma; 84.8% in the assay on EKVX NSCLC. Also, the growth in the assay with SN12C renal is 69.4%; in the assay on UO-31 renal, -16.8% (active); with TK-10 renal, 96.3%; with ACHN renal, 68.3%; with CAKI-1 renal, 88.4%; in the assay on A498 renal, 107%. Further, in the assay on CCRF-CEM leukemia, the growth was 60.7%.

Regarding `Cc1ccc(S(=O)(=O)c2nc(-c3ccccc3)oc2S(=O)(=O)CC(=O)N2CCCC2)cc1`, the growth in the assay with HCT-15 colon is -78.2% (active); in the assay with HT29 colon, -81.7% (active); with SNB-75 CNS it was 14.7%; in the assay on SNB-19 CNS it was 68.2%; in the assay with U251 CNS, -77.5% (active); with PC-3 prostate, 4.7% (active). The growth is 26.5% in the assay on SK-MEL-5 melanoma; -85.4% (active) in the assay on UACC-62 melanoma; -91.3% (active) in the assay with LOX IMVI melanoma; -100% (active) in the assay on SK-MEL-28 melanoma; -50.6% (active) with SK-MEL-2 melanoma; 5.22% (active) with EKVX NSCLC. Moreover, the growth was -85% (active) in the assay with SN12C renal; -100% (active) in the assay with UO-31 renal; -99.7% (active) in the assay with TK-10 renal; -100% (active) with ACHN renal; -100% (active) in the assay on CAKI-1 renal; 90.1% in the assay with A498 renal. For the same compound, the growth in the assay on CCRF-CEM leukemia was -64.4% (active).

With `O=C(CS(=O)(=O)c1oc(-c2ccc(Cl)cc2)nc1S(=O)(=O)c1ccc(Cl)cc1)N1CCOCC1`, the growth in the assay with HCT-15 colon is -53.6% (active); with HT29 colon, -48.9% (active); with SNB-75 CNS it was 54.7%; in the assay on SNB-19 CNS it was 86.2%; in the assay with U251 CNS, 35.9%; in the assay on PC-3 prostate, 63.3%. In addition, the growth with SK-MEL-5 melanoma is 77.6%; with UACC-62 melanoma, 56.7%; with LOX IMVI melanoma, -90.8% (active); with SK-MEL-28 melanoma, 35%; in the assay with SK-MEL-2 melanoma it was 83.9%; in the assay on EKVX NSCLC it was 83.5%. Besides, the growth in the assay on SN12C renal was 55.3%; in the assay with UO-31 renal it was -19.9% (active); in the assay on TK-10 renal, 16.5%; in the assay on ACHN renal, -98.2% (active); with CAKI-1 renal, 30.9%; with A498 renal, 134%. Besides, the growth with CCRF-CEM leukemia is -34.6% (active).

`COc1ccc(-c2nc(S(=O)(=O)c3ccc(C)cc3)c(S(C)(=O)=O)o2)cc1`: the growth in the assay on HCT-15 colon is -72.6% (active); in the assay with HT29 colon, -74.8% (active); in the assay on SNB-75 CNS, 43.6%; in the assay on SNB-19 CNS, 65.5%; with U251 CNS, -90.3% (active); with PC-3 prostate it was 20.8%. Further, the growth is 10.1% in the assay on SK-MEL-5 melanoma; -58.2% (active) with UACC-62 melanoma; -89.1% (active) in the assay on LOX IMVI melanoma; -98.2% (active) in the assay with SK-MEL-28 melanoma; -62.4% (active) with SK-MEL-2 melanoma; 36.8% in the assay with EKVX NSCLC. Also, the growth with SN12C renal is -73.3% (active); in the assay with UO-31 renal, -100% (active); with TK-10 renal it was -100% (active); in the assay with ACHN renal it was -100% (active); in the assay on CAKI-1 renal it was -100% (active); in the assay on A498 renal, 116%. For the same compound, the growth with CCRF-CEM leukemia was -50.5% (active).

Regarding `CC(=C(c1ccc(OCCCN(C)C)cc1)c1ccc(OCCCN(C)C)cc1)c1ccccc1`, the growth was -92.1% (active) in the assay on HCT-15 colon; -78.4% (active) in the assay on HT29 colon; -77.5% (active) with SNB-75 CNS; -98.1% (active) in the assay on SNB-19 CNS; -86.1% (active) in the assay with U251 CNS; -74.2% (active) with PC-3 prostate. Besides, the growth was -100% (active) in the assay with SK-MEL-5 melanoma; -99.3% (active) with UACC-62 melanoma; -100% (active) in the assay with LOX IMVI melanoma; -99.3% (active) with SK-MEL-28 melanoma; -86.5% (active) with SK-MEL-2 melanoma; -96.1% (active) in the assay with EKVX NSCLC. The growth in the assay on SN12C renal was -96.8% (active); in the assay with UO-31 renal, -99.9% (active); with TK-10 renal, -92% (active); in the assay on ACHN renal, -99.2% (active); in the assay on CAKI-1 renal it was -100% (active); in the assay on A498 renal, -86.4% (active). Besides, the growth in the assay with CCRF-CEM leukemia is -65.9% (active).

The values are drawn from PubChem BioAssay (NCI).
